Reference: PubChem BioAssay (Tox21)
“And” between values parts separate entries of the source, which are not always exact repeats. Identical values can stand only once. Results filed as inconclusive are left out. More than one record can exist for a structure, and the calls need not agree. The source made the active and inactive calls. Unless noted, the call rests on the fitted dose curve; in most records, active means well fitted curve in the direction sought with a large enough effect in the repeat runs; inconclusive means weak or mixed curves; inactive means no such curve, though single readings can be large; an effect the other way counts as inactive or inconclusive.

Columns and labels:
[1] = biological target: Nuclear receptor subfamily 1 group I member 3 (Homo sapiens) (UniProt Q14994); experiment: qHTS assay to identify small molecule antagonists of the constitutive androstane receptor (CAR) signaling pathway (AID 1224838); further: nearly all actives have a fitted effect of over 40% in size; further: potency means the concentration at half of the fitted maximal effect
Outline: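 CITCO-stimulated (50 nM final) HepG2 cells stably transfected with hCAR and CYP2B6-2.2kb luciferase were exposed to compounds at 15 concentrations for 24 h at 37 C/5% CO2. A luciferase reagent was added and luminescence recorded after 30 min.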

[2] = biological target: Nuclear receptor subfamily 1 group I member 3 (Homo sapiens) (UniProt Q14994); experiment: qHTS assay to identify small molecule agonists of the constitutive androstane receptor (CAR) signaling pathway (AID 1224839); further: nearly all actives have a fitted effect of over 15% in size; further: potency means the concentration at half of the fitted maximal effect;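 on activation: HepG2 cells stably carrying human CAR and a CYP2B6 luciferase reporter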
Outline: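 Luminescent ONE-Glo read-out after 24 hr, 37 C exposure of double-stable HepG2-CYP2B6-hCAR reporter cells to a 15-point compound series, in the presence of 0.75 uM PK11195 (final).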

[3] = qHTS assay to identify small molecule antagonists of the estrogen related receptor signaling pathway with the pleiotropic PPARgamma coactivator (PGC) from Tox21 10K library - cell viability counter screen (AID 1224840; active means well fitted cell-killing curve with a large enough effect in the repeat runs, not every such curve was filed as active; further: nearly all actives have a fitted effect of over 40% in size; further: potency means the concentration at half of the fitted maximal effect)
Outline: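 Viability counter screen, PGC/ERR cells: 17.5 h compound exposure at 37 C, CellTiter-Fluor fluorescence endpoint.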

[4] = biological target: Thyrotropin receptor (Homo sapiens) (UniProt P16473); experiment: qHTS assay to identify small molecule agonists of the thyroid stimulating hormone receptor (TSHR) signaling pathway (AID 1224843; calls by dose curve; further: nearly all actives have a fitted effect of over 45% in size; further: potency means the concentration at half of the fitted maximal effect)
Outline: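 A cell-based cAMP HTRF format was run in TSHR-transfected HEK293 cells, 800 per well. Treatment: 30 min, room temperature. Detection: 1 h with labelled cAMP and anti-cAMP cryptate. Concentration-response over 15 points, three replicates.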

[5] = qHTS assay to identify small molecule agonists of the hypoxia (HIF-1) signaling pathway - cell viability counter screen (AID 1224844; calls by dose curve; further: nearly all actives have a fitted effect of over 50% in size; further: potency means the concentration at half of the fitted maximal effect)
Outline: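 Same wells as the HIF-1 reporter screen; ME-180 cells carrying HRE-bla, 17 hr treatment at 37C; CellTiter-Glo luminescence read after 30 min at room temperature.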

[6] = qHTS assay to identify small molecule agonists of H2AX (AID 1224845; active means well fitted activation curve with a large enough effect in the signal ratio in the repeat runs, not every such curve was filed as active; the % refers to the signal ratio; further: potency means the concentration at half of the fitted maximal effect)
Outline: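 Phospho-H2AX Ser139 measured by HTRF (ex 320 nm; em 665 and 620 nm) after 24 hr antibody incubation. Compounds, 15 concentrations, 0.76% DMSO, were applied to CHO-K1 cells for 3hr at 37C before lysis.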

[7] = qHTS assay to identify small molecule agonists of the hypoxia (HIF-1) signaling pathway (AID 1224846; active means well fitted activation curve with a large enough effect in the signal ratio in the repeat runs, not every such curve was filed as active; the % refers to the signal ratio)
Outline: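 In ME-180 cells bearing an HRE-bla construct, 17 h treatment with DMSO-dissolved compounds at 37C was followed by CCF4-AM loading to quantify reporter induction.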

[8] = qHTS assay to identify small molecule agonists of H2AX - cell viability counter screen (AID 1224847; calls by dose curve; further: nearly all actives have a fitted effect of over 30% in size; further: potency means the concentration at half of the fitted maximal effect;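 on activity change, negative = cytotoxicity: wild-type CHO-K1 cells; top concentration of the series differs between compounds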)
Outline: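 Counter-screen for viability: CellTiter-Glo ATP luminescence read after 3 h compound treatment (15-point titration, 0.76% DMSO final) of CHO-K1 cells at 37C, with 30 min room-temperature reagent incubation.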

[9] = qHTS RealTime-Glo MT Cell Viability Assay in HepG2 cells - 24 hour (AID 1224867); further: nearly all actives have a fitted effect of over 50% in size; further: potency means the concentration at half of the fitted maximal effect
Outline: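 HepG2 cells (600/well) were dispensed with RealTime-Glo reagents, incubated 5 h at 37 °C, then treated with compounds in DMSO for up to 40 h. Nonlytic NanoLuc luminescence reflecting viable cells was read at each stated time point.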

[10] = qHTS RealTime-Glo MT Cell Viability Assay in HEK293 cells - 32 hour (AID 1224868); further: nearly all actives have a fitted effect of over 50% in size; further: potency means the concentration at half of the fitted maximal effect; on activity change, negative = cytotoxic: top concentration of the series differs between compounds
Outline: (§1)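 HEK293 cells seeded with NanoLuc/prosubstrate reagent, rested 5 h at 37 C, then dosed and kept at 37 C up to 40 h. Nonlytic real-time luminescence from viable cells read at 0, 8, 16, 24, 32 and 40 h.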

[11] = qHTS RealTime-Glo MT Cell Viability Assay in HepG2 cells - 40 hour (AID 1224870); further: nearly all actives have a fitted effect of over 50% in size; further: potency means the concentration at half of the fitted maximal effect
Outline: (§2)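 Real-time viability: cells seeded at 600 per well together with NanoLuc and cell-permeant prosubstrate, compounds added after 5 h incubation. Luminescence tracked at 0, 8, 16, 24, 32 and 40 h of exposure.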

[12] = qHTS RealTime-Glo MT Cell Viability Assay in HEK293 cells - 16 hour (AID 1224872); further: nearly all actives have a fitted effect of over 50% in size; further: potency means the concentration at half of the fitted maximal effect; on activity change, negative = cytotoxicity: top concentration of the series differs between compounds
Outline: as §1

[13] = qHTS RealTime-Glo MT Cell Viability Assay in HepG2 cells - 8 hour (AID 1224873); further: nearly all actives have a fitted effect of over 55% in size; further: potency means the concentration at half of the fitted maximal effect
Outline: as §2

[14] = qHTS assay to identify small molecule antagonists of the estrogen related receptor signaling pathway with the pleiotropic PPARgamma coactivator (PGC) from Tox21 10K library (AID 1224841; call rule not given here; further: potency means the concentration at half of the fitted maximal effect)
Outline: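 In the PGC/ERR line, DMSO solutions of test chemicals are pin-delivered to 2,000 cells/well six hours after dispensing. Following eighteen hours' incubation, One-Glo reagent is added and luminescence recorded.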

[15] = qHTS assay to identify small molecule agonists of the estrogen related receptor signaling pathway with the pleiotropic PPARgamma coactivator (PGC) from Tox21 10K library (AID 1224842); further: nearly all actives have a fitted effect of over 15% in size; further: potency means the concentration at half of the fitted maximal effect
Outline: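 Luminescence from One-Glo (30 min, room temperature) measured after PGC/ERR cells had 18 h at 37 C with pinned compound (23 nL in DMSO). Cells had been seeded at 2,000 per well and pre-incubated 6 h.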

[16] = qHTS assay to identify small molecule antagonists of the estrogen related receptor (ERR) signaling pathway from Tox21 library (AID 1224848); further: nearly all actives have a fitted effect of over 50% in size; further: potency means the concentration at half of the fitted maximal effect
Outline: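 ERR cell line, 2,000 cells/well. 6 h settle, then compound (DMSO) added; 18 h at 37 C; ONE-Glo luminescence after 30 min RT.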

[17] = A CellTox Green Cytotoxicity Assay to monitor cytotoxicity in HEK293 cells - 0 hour (AID 1224869); further: nearly all actives have a fitted effect of over 50% in size; further: potency means the concentration at half of the fitted maximal effect
Outline: (§3)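 Homogeneous no-lysis format: HEK293 cell suspension mixed with CellTox Green reagent, seeded, incubated 5 h at 37 C/5% CO2, then dosed by pintool with compound in DMSO.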

[18] = A CellTox Green Cytotoxicity Assay to monitor cytotoxicity in HEK293 cells - 40 hour (AID 1224871); further: nearly all actives have a fitted effect of over 45% in size; further: potency means the concentration at half of the fitted maximal effect
Outline: as §3

[19] = qHTS assay to identify small molecule agonists of the estrogen related receptor (ERR) signaling pathway from Tox21 library (AID 1224849; calls by dose curve; further: nearly all actives have a fitted effect of over 15% in size); settings: ERR reporter cell line, ONE-Glo luciferase, 18 h; at 92.4 µM (top of the series) unless noted
Outline: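 Reporter cells (ERR, NTP source) treated with Tox21 10K compounds 18 h, 37 C. Readout: ONE-Glo luminescence, 30 min RT.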
On the % scale 0 is the no-effect control and ±100 the full control effect.

Chain of Thyrotropin receptor (Homo sapiens) (P16473 whole entry, looked up): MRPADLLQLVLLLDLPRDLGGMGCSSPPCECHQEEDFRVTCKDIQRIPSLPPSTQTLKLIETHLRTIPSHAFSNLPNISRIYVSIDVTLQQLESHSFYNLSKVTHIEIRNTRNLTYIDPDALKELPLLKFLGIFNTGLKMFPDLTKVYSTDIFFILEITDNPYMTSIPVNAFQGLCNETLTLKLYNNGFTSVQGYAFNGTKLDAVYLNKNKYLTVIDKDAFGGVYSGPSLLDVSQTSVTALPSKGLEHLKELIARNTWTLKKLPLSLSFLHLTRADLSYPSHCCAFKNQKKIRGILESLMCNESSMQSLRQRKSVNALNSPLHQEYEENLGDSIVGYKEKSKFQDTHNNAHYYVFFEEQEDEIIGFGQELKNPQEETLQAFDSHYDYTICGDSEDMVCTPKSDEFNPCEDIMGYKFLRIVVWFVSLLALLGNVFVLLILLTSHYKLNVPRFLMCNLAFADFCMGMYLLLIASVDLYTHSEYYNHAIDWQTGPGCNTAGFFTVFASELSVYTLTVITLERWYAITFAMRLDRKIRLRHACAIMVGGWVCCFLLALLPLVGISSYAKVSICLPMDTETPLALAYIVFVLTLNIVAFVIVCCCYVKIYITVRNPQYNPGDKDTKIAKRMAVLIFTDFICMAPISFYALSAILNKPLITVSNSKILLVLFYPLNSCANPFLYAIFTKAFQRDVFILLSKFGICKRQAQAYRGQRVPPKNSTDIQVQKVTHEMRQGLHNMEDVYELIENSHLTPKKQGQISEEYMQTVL
Chain of Nuclear receptor subfamily 1 group I member 3 (Homo sapiens) (Q14994 whole entry, looked up): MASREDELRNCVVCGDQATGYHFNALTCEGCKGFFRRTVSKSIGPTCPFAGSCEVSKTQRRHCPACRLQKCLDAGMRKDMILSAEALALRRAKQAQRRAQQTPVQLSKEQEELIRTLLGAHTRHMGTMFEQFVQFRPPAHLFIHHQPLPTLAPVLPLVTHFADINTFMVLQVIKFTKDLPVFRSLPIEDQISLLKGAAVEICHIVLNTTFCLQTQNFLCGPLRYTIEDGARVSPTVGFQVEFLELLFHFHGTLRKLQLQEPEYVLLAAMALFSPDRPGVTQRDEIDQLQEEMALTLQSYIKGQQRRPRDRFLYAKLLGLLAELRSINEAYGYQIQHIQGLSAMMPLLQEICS

CN(C)CCN1CCOCC1
inactive: Potency [1] | Potency [2] | Potency [3] | Potency [4] | Potency [5] | Potency [6] | outcome [7] | Potency [8] | Potency [9] | Potency [10] | Potency [11] | Potency [12] | Potency [13]

CC1=C(/C=C/C(C)=C/C=C/C(C)=C/C(=O)Nc2ccc(O)cc2)C(C)(C)CCC1
inactive: Potency [2] | Potency [15] | Potency [6] | Potency [17] | Potency [11]
active: Potency [3] 28 µM and 13.3 µM | Potency [14] 6.27 µM | Potency [4] 22.2 µM and 11.9 µM | Potency [5] 22.4 µM and 19 µM | Potency [8] 103 µM | Potency [16] 14 µM and 11.9 µM | Potency [10] 1 µM and 425 nM | Potency [12] 796 nM and 477 nM
inactive and 26.8 µM (active): Potency [9]
inactive and 23.9 µM (active): Potency [13]

CCN(CC)CCNc1ccc(CO)c2sc3ccccc3c(=O)c12
active: Potency [1] 2.66 µM | Potency [14] 8.41 µM | Potency [16] 13.3 µM | Potency [9] 23.9 µM | Potency [10] 16.9 µM | Potency [11] 21.3 µM | Potency [18] 23.9 µM | Potency [12] 16.9 µM
inactive: Potency [2] | Potency [15] | Potency [6] | Potency [8] | Potency [17]

Cc1ccc(N)cc1O
inactive: Potency [1] | Potency [3] | outcome [7] | Potency [9] | Potency [17] | Potency [11] | Potency [18] | Potency [13]
active: Potency [2] 27.3 µM | Potency [8] 101 µM

O=C(Nc1ccc(Cl)cc1)Nc1ccc(Cl)c(C(F)(F)F)c1
inactive: Potency [2] | Potency [15] | Potency [4] | Potency [6] | activity change, positive = activation [19] -40.9% [at 42.5 µM] | Potency [13]
active: Potency [1] 16.8 µM | Potency [14] 5.31 µM | Potency [5] 26.8 µM | Potency [16] 3.76 µM | Potency [10] 4.77 µM | Potency [12] 8.49 µM

Cc1nc(Nc2ncc(C(=O)Nc3c(C)cccc3Cl)s2)cc(N2CCN(CCO)CC2)n1
inactive: Potency [2] | Potency [14] | Potency [4] | Potency [5] | outcome [7] | Potency [17] | Potency [18] | Potency [13]
active: Potency [1] 9.44 µM | Potency [15] 0.0944 µM | Potency [6] 55.2 µM | Potency [16] 8.41 µM | Potency [10] 30.1 µM

C=CC(C)(CCC=C(C)C)OC(=O)/C=C/c1ccccc1 (centres undefined)
inactive: Potency [1] | Potency [3] | Potency [4] | Potency [5] | outcome [7] | Potency [8] | Potency [9] | Potency [10] | Potency [11] | Potency [12] | Potency [13]
active: Potency [17] 38.9 µM | Potency [18] 38.9 µM

CCCCOc1ccc(C(=O)CCN2CCCCC2)cc1
active: Potency [9] 21.3 µM | Potency [10] 16.9 µM | Potency [11] 6.74 µM
inactive: Potency [1] | Potency [2] | Potency [3] | Potency [4] | Potency [8] | Potency [17]

Nc1ncnc2c1ncn2[C@@H]1O[C@H](COP(=O)(O)O)[C@@H](O)[C@H]1O
inactive: Potency [1] | Potency [2] | Potency [3] | Potency [4] | Potency [5] | Potency [6] | Potency [8] | Potency [10] | Potency [17] | Potency [11] | Potency [12]

CCCC(=O)OCC(COC(=O)CCC)OC(=O)CCC
inactive: Potency [1] | Potency [2] | Potency [14] | Potency [15] | Potency [5] | outcome [7] | Potency [8] | Potency [16] | activity change, positive = activation [19] -2.08% | Potency [9] | Potency [10] | Potency [17] | Potency [18] | Potency [12] | Potency [13]

C=C[C@](C)(O)CC[C@@H]1[C@@]2(C)CCCC(C)(C)[C@@H]2CC[C@@]1(C)O
inactive: Potency [1] | Potency [2] | Potency [15] | Potency [6] | Potency [17]
active: Potency [3] 61.1 µM | Potency [4] 19.3 µM | Potency [5] 49 µM | Potency [8] 113 µM | Potency [16] 27.3 µM | Potency [9] 49 µM | Potency [10] 21.9 µM | Potency [11] 54.9 µM | Potency [18] 43.6 µM | Potency [12] 19.5 µM

COc1cc(C(C)C)c2c(c1)S(=O)(=O)N(COc1cc(=O)n3cccc(OCCN4CCCCC4)c3n1)C2=O
inactive: activity, negative = inhibition [1] -19.4% [at 19 µM] | activation [2] -2.29% [at 19 µM] | viability change, negative = cytotoxic [3] -15.4% [at 19 µM] | activation [4] -0.216% [at 19 µM] | activity change, negative = cytotoxicity [5] -17% [at 15.8 µM] | activity change, negative = cytotoxicity [9] -8.66% [at 15.8 µM] | cytotoxicity [17] -2.82% [at 15.8 µM] | activity change, negative = cytotoxic [11] -2.06% [at 15.8 µM] | activity change, negative = cytotoxicity [12] 3.24% [at 15.8 µM]
active: Potency [8] 24 µM
